The results in this text go back to the OligoGym collection.
Further: reference of the scale not given here.

One assay deals with KRTAP10-10. In words: pooled miR-30 sensor sort-seq; sequence = guide strand. As to conditions: shRNA.
The sequence TGGTAGCATGGGGTTGTGCAGG showed a sensor-assay potency score (higher = more potent) of -1.66.

On to AAGCACACAGGCTTGTTACAGA, for which the sensor-assay potency score (higher = more potent) was -0.517.

TGCAGGAGCTGGTGTAGCCTGA displayed a sensor-assay potency score (higher = more potent) of -0.876.

In turn, TTAGTTCTGCAGAACTTGGGTC yielded a sensor-assay potency score (higher = more potent) of 0.494.

The sequence TAGCAGACGGACTTAGAGCAGA yielded a sensor-assay potency score (higher = more potent) of -0.81.

TAGGCACGAAGCACACAGGCTT displayed a sensor-assay potency score (higher = more potent) of 0.129.

On to TAGACTGCTGGTAGCATGGGGT, for which the sensor-assay potency score (higher = more potent) is -0.566.

Take TGGGCAGTCGACTACCCGCCAA: the sensor-assay potency score (higher = more potent) is -1.3.

For TTACAGACGGGCACGCAGCAGA, the sensor-assay potency score (higher = more potent) was -0.719.

AAGACTCGGAGCAGGTAGGCAC: the sensor-assay potency score (higher = more potent) is -0.677.

Sequence TAGCATGGGGTTGTGCAGGAGC gave a sensor-assay potency score (higher = more potent) of -0.83.

The sequence TTGTTACAGACGGGCACGCAGC showed a sensor-assay potency score (higher = more potent) of -1.52.

The target of another assay is KRTAP10-2. Described as above. Conditions: shRNA.
Consider TTGGTGCAGGCGCTGGAGCAGA, for which the sensor-assay potency score (higher = more potent) was -1.45.

Consider AACAGGTACACAGCAGATGGAC, for which the sensor-assay potency score (higher = more potent) was -1.3.

CAGCACACAGCTTTGCAGCAGA showed a sensor-assay potency score (higher = more potent) of -2.3.

In the case of AGCAGGACTGCTGACACGGGGA, the sensor-assay potency score (higher = more potent) is -1.24.

For the sequence AGCATGAAGAGGATGACTCAGA, the sensor-assay potency score (higher = more potent) was -1.89.

For the sequence TACACAGCAGATGGACTTGCAG, the sensor-assay potency score (higher = more potent) is -0.914.

In turn, AAGAGGATGACTCAGAGCAGGT yielded a sensor-assay potency score (higher = more potent) of -1.29.

Sequence TGGGCACGCAGCACACAGCTTT yielded a sensor-assay potency score (higher = more potent) of -1.18.

On to TGGCCTGAGGAAAAGCTGCAGG, for which the sensor-assay potency score (higher = more potent) was -1.08.

ACACAGCAGATGGACTTGCAGC returned a sensor-assay potency score (higher = more potent) of -1.45.

For TTGCAGCAGACGGACACACAGC, the sensor-assay potency score (higher = more potent) is -1.17.

TAGACTGCTGGCAGCACGGAGA registered a sensor-assay potency score (higher = more potent) of -0.939.

Another assay deals with KRTAP13-1. Described as above. Conditions: shRNA.
Take TAGCAAGAAGACTGGCAGCTCC: the sensor-assay potency score (higher = more potent) is -0.434.

TGGTCTGTAGCAAGAAGACTGG: the sensor-assay potency score (higher = more potent) was -0.92.

Take TAGAATAAGAGGCTAATTCTTT: the sensor-assay potency score (higher = more potent) is -0.634.

On to TTGGTCTGTAGCAAGAAGACTG, for which the sensor-assay potency score (higher = more potent) is -0.458.

In turn, TCTGTAGCAAGAAGACTGGCAG had a sensor-assay potency score (higher = more potent) of 0.163.

In the case of TCCACATAGGATGTCTGGCAGC, the sensor-assay potency score (higher = more potent) was -1.92.

As for ACATAGGATGTCTGGCAGCTGG, the sensor-assay potency score (higher = more potent) was -1.73.

TCCAACGCCATAGCCCAGGGAA came in with a sensor-assay potency score (higher = more potent) of -1.31.

Take TAGACCTGGTTGCTGGGGTAGG: the sensor-assay potency score (higher = more potent) is -1.13.

For TAGGAAAAGCCACAGGAGGAGG, the sensor-assay potency score (higher = more potent) is -1.49.

As for TAACCCAGGGATCTGAAGCCAC, the sensor-assay potency score (higher = more potent) is -0.898.

A further assay deals with KRTAP13-2. The assay is described as above. As to conditions: shRNA.
AGGTAGTCACCACAGGAGCGGG had a sensor-assay potency score (higher = more potent) of -1.51.

In turn, TAAGTCGTCTTGCAAGGACTGC had a sensor-assay potency score (higher = more potent) of -0.646.

As to TAGGCTGGTCTGTAACAAGGAG, the sensor-assay potency score (higher = more potent) was -0.634.

TCCACATAGGACGTCTGGCAGC: the sensor-assay potency score (higher = more potent) is -2.1.
